Bioassay records (PubChem)
aSyn 5UTR act – Activators working through SNCA 5'UTR binding (MLPCN); alpha-synuclein 5'UTR reporter, activators screen; 300,000 compounds, 7.1% hits; activity score, % (tested at 7.5 µM), hits read low; in the data active means activity score below about -60%
Active calls of the source: *. A selection follows.

SMILES	aSyn 5UTR act
CCCCCCSc1ccc(-c2nc3ccccn3c2NCCCC)cc1	-113*
CC(C)Oc1cccc(C(=O)NC2=NCCS2)c1	-96*
Cc1ccc(C(=O)Nc2cccc(C(F)(F)F)c2)cc1NC(=O)c1nccnc1N	78
COc1ccccc1Nc1nc(NCCO)nc(N)c1[N+](=O)[O-]	61
COc1ccc(C(=O)Nc2ccccc2C(=O)N/N=C/c2cccc3ccccc23)cc1	-169*
Cc1ccccc1OCC(=O)Nc1sc2c(c1C#N)CCC2	-68*
O=C(N/N=C/c1ccccc1Cl)c1n[nH]c2c1CCCC2	83
COc1cccc(NC(=O)Nc2ccccc2Br)c1	-120*
COc1ccc(NC(=O)Nc2nc3c(s2)CCCC3)cc1	-155*
COc1cc(OC)cc(-c2cc3nc(C)c(CCC(=O)NCc4ccccc4)c(C)n3n2)c1	75
CC(Oc1ccc(Cl)cc1Cl)c1nc(-c2ccccn2)no1 (stereo not drawn)	-129*
O=C(Nc1cccc(C(F)(F)F)c1)c1scc2c1OCCO2	-73*
O=C1CC(/C=C/c2ccc([N+](=O)[O-])cc2)=Nc2ccccc2N1	-112*
CN(C)/C=N/c1nc2ccc3c(c2s1)CCCC3	-138*
COc1cccc(Cn2c(=O)sc3ccccc3c2=O)c1	-79*
O=S(=O)(c1cccs1)N1CCCc2cccc(O)c21	-82*
CC1CCC(NC(=O)CCC(=O)N2CC(C)Oc3ccccc32)CC1 (stereo not drawn)	-144*
CN(C)S(=O)(=O)c1ccc(C(=O)Nc2nc(-c3cc4ccccc4o3)cs2)cc1	-137*
CN(C)C=NC(=O)c1cc(C(=O)c2ccc(C(C)(C)C)cc2)c[nH]1	-87*
O=C(Nc1cccnc1)c1cc(-c2cc(Cl)ccc2O)n[nH]1	-219*
CN(C)c1ccc(NC(=S)NCC2CCCO2)cc1 (stereo not drawn)	-101*
Cc1ccc(C)c(NC(=O)Nc2ccc3c(c2)OCO3)c1	-73*
CCOc1cccc(C(=O)NC2=NCCS2)c1	-104*
COc1ccc(-c2nc(C3CCCCC3)no2)cc1OC	-162*
Cc1ccc2nc(N3C(=O)C(O)=C(C(=O)c4ccco4)C3c3ccc(C)o3)sc2c1 (stereo not drawn)	-82*
SMILES	aSyn 5UTR act
CCSc1ncnc2c1sc1nc3c(cc12)COC(C)(C)C3	-123*
CC(=O)Nc1nc2ccc(-c3nc4ccccc4o3)cc2s1	-108*
Cc1cccc(CSC2=NN3CCCC(=O)N=C3S2)c1	-69*
O=C(N/N=C/c1cccs1)c1n[nH]c2c1CCC2	68
COc1ccc(/C=C2\CCCC(C(=O)C(F)(F)F)=C2O)cc1OC	-69*
CCc1ccc2nc(N3C(=O)C(O)=C(C(=O)c4ccco4)C3c3cccs3)sc2c1 (stereo not drawn)	-102*
Cc1ccc2nc(N/C(=N/S(=O)(=O)c3ccc(F)cc3)c3ccccc3)sc2c1	-107*
COc1ccc(C(=O)/C=C/c2ccccc2C(F)(F)F)cc1	-68*
C[C@H]1Oc2ccccc2C(=O)C1C(=O)c1ccccc1 (stereo partly drawn)	-100*
O=C(O)/C=C/C(=O)Nc1ccc2nccnc2c1	-75*
COc1cccc(/C=N/Nc2ccc([N+](=O)[O-])cc2)c1O	-150*
COc1ccc2nc(Nc3ccccc3OC)sc2c1	-154*
CCc1nc2oc3ccccc3c(=O)c2cc1C(=O)OC	-156*
Cc1ccc2nc(-c3ccc(NC(=O)CN4CCN(c5ccccn5)CC4)cc3)sc2c1	-146*
Cc1ccc(-n2c(C)cc(/C=c3/sc4nc5ccccc5n4c3=O)c2C)cc1	67
CCCc1cc(C(=O)Nc2cccc([N+](=O)[O-])c2)cs1	-105*
c1ccc2[nH]c(SCc3cn4cccnc4n3)nc2c1	-63*
CCc1ccc2[nH]c(C(=O)Nc3ccc(Br)c(C)n3)cc2c1	-146*
c1ccc2c(c1)CSc1ccccc1N2	104
CC(C)C(=O)NC(c1ccc(Cl)cc1Cl)c1ccc2cccnc2c1O (stereo not drawn)	92
Cc1nnc(CN(C)C(=O)c2cc(COc3ccc(F)cc3Cl)on2)o1	-100*
Cn1c(=O)c2c(nc(SCCN3CCOCC3)n2Cc2ccc(F)cc2)n(C)c1=O	-130*
Cc1nn(Cc2c(Cl)cccc2Cl)c(C)c1NC(=O)c1cn(-c2ccccc2)nc1-c1ccccc1	122
COc1ccccc1C(=O)Nc1nnc(SCC(=O)NCc2ccco2)s1	-67*
COc1ccc(-n2c(C)cc(/C=C3\C(=O)NN(c4ccccc4)C3=O)c2C)cc1	-113*
SMILES	aSyn 5UTR act
COc1ccc(N2Cc3ccccc3/C2=N\C(=O)Nc2ccccc2)cc1	-64*
Cc1ccc(/C=N/NC(=O)c2ccccn2)o1	-74*
O=C(Nc1nccs1)c1cn2ccccc2n1	65
Fc1ccc(/C=C\c2nccc3c2[nH]c2ccccc23)cc1	-139*
N/C(=N\OC(=O)c1cccs1)c1cccnc1	-92*
Cc1ccc(/C=C2\SC(=S)N(CCCC(=O)NC3CCCC3)C2=O)cc1	98
O=C1C(=O)N(c2cccc(Cl)c2)C(c2ccccc2[N+](=O)[O-])/C1=C(\O)c1ccccc1 (stereo not drawn)	-88*
COc1cccc(NC(=O)CC(=O)c2ccc([N+](=O)[O-])cc2)c1	-115*
O=C(Nc1ccc(-c2nc3ccccc3[nH]2)cc1)c1ccc2c(c1)OCO2	-102*
O=C(CSc1n[nH]c(-c2ccccn2)n1)Nc1ccccc1	57
COc1cc(-c2noc(-c3cccs3)n2)cc(OC)c1OC	-95*
CC(=O)Nc1cccc(C(=O)/C=C/c2ccc[nH]2)c1	-90*
Fc1ccccc1-c1ccc(/C=N/Nc2nc3ccccc3[nH]2)o1	-217*
CC(C)(C)C1CCc2sc(-c3nnc(CCl)o3)cc2C1 (stereo not drawn)	-64*
O=[N+]([O-])c1ccccc1-c1ccc(C(=S)N2CCCC2)o1	-132*
COc1cccc(-c2nc(-c3ccc(C(=O)O)cc3)no2)c1	-96*
COc1cc(/C=N/NC(=O)c2ccoc2C)cc(OC)c1OC	-81*
CCOc1ccc(CC(=O)Nc2ccc(NC(=O)c3ccco3)cc2)cc1OCC	66
Cc1ccc(NC(=O)Nc2ccnc(-c3cccnc3)n2)cc1	110
CCOC(=O)CSC1=NC(=O)/C(=C\c2ccc(OC(C)=O)cc2)S1	-131*
O=c1/c(=C/c2ccccn2)sc2nc3ccccc3n12	-174*
COc1cccc2sc3ccc(C#Cc4ccc(N)cc4)cc3c(=O)c12	-111*
Cc1cc(Nc2nc3ccccc3nc2Cl)n(-c2ccccc2)n1	-88*
CCCCOc1ccc(C(=O)NNC(=S)NC(=O)CC)cc1	85
O=C(/C=C/c1cc2ccccc2o1)c1ccccc1O	-161*
SMILES	aSyn 5UTR act
O=C(Nc1cccc(Cl)c1)c1ccc2c(c1)OCCO2	-123*
Cn1cccc1-c1nc2ccc([N+](=O)[O-])cc2[nH]1	-175*
CC1(C)Cc2c(sc3ncnc(NNC(=S)NCc4ccccc4)c23)CO1	87
O=C(OCc1nc2ccccc2s1)c1ccco1	-97*
S=c1[nH]nc(-c2cc3c(s2)-c2ccccc2CC3)o1	-123*
CCn1cc(C(=O)Nc2ccc(Cl)cc2Cl)cn1	-72*
CCCCn1nnc(NC(=S)NC(=O)c2cccs2)n1	-114*
Cc1ccc(S(=O)(=O)Nc2cccc3cccnc23)c([N+](=O)[O-])c1	71
CC(=O)Nc1ccccc1OCC(=O)c1ccc2c(c1)OCO2	-99*
Brc1ccc(-c2nnc(Cc3ccccc3)o2)cc1	-169*
